This is part of a sample that, as a whole, favours compounds with a hit. Of some 79,000 tested, about 15% had one in any assay. Active and inactive are the calls of the source. Cut-off read from the data, not from the text of the source: active = growth inhibition above about 70%; inactive = the rest.
Experiment: NCI Yeast Anticancer Drug Screen. Data for the cln2 rad14 strain (AID 165);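 note: 0% = growth equal to vehicle treated cultures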
Settings: S. cerevisiae cln2 rad14 strain, at 50.0 µM, stronger effect = higher value
In short: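 Yeast strain cln2 rad14, bearing defects in cell cycle control and DNA repair, serves as the test system; values reflect growth inhibition compared with vehicle.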

| SMILES | growth inhibition |
| --- | --- |
| COC(=O)C1C(c2ccccc2)=N[C@@H](c2ccccc2)[C@H]1C(=O)OC (stereo not given in full) | 23.2% (inactive) |
| CCCCCCCCCC(C)CC(=O)NCCCN(C)CCCCN(C)C (stereo not given) (tested in a mixture with another compound) | 62.1% (inactive) |
| Cc1ccc(N=C2SC(=S)N(CCC[N+](C)(C)C)C2=Nc2ccc(C)cc2)cc1 | 99.5% (active) |
| N#CSc1ccc(O)c2ccccc12 | 91% (active) |
| CCCCCC1OC(CCCCC)OC(CCCCC)O1 (stereo not given) | 8.25% (inactive) |
| ClC1(c2ccccc2)c2ccccc2-c2ccccc21 | 8.7% (inactive) |
| CCN(CC)c1ccc(NC(CC(O)c2ccccc2)c2ccccc2)cc1 (stereo not given) | 51.5% (inactive) |
| CCCCCCC[n+]1ccc(C(=O)c2ccccc2)cc1 | 80.2% (active) |
| O=c1[nH][nH]c(=O)c2c1nc(SCc1ccccc1)n2Cc1ccccc1 | 75.8% (active) |
| CCOC(=O)C(NNc1ccccc1)C(c1ccccc1)[P+](c1ccccc1)(c1ccccc1)c1ccccc1 (stereo not given) | 99.5% (active) |
| CC(C)/C=C1\CCC(CN2CCOCC2)C1=O (stereo not given) | 30.9% (inactive) |
| CCc1cc2nc3c(=O)[nH]c(=O)nc-3n(CCN(CCO)CCO)c2cc1CC | 37% (inactive) |
| c1ccc2c(c1)OCC(CN1CCN(CC3COc4ccccc4O3)CC1)O2 (stereo not given) | 84% (active) |
| CNC(C)C(=O)c1ccc2ccc3ccccc3c2c1 (stereo not given) | 17.6% (inactive) |
| O=[N+]([O-])c1ccc(N=C(Cl)C(Cl)(c2ccccc2)c2ccccc2)cc1 | 94.2% (active) |
| O=[N+]([O-])c1ccc2c(c1)Cc1cc(Cl)ccc1-2 | 81.4% (active) |
| CCCCCCOC(=O)Nc1ccc(S(=O)(=O)N2CCCCC2)cc1 | 7.35% (inactive) |
| CCCCCCCCCCCOc1cccc(N2C(N)=NC(N)=NC2(C)C)c1 | 58.5% (inactive) |
| O=Nc1c(NO)c2ccccc2c2ccccc12 | 85.8% (active) |
| CCCCCCCCCCCCCCCCOS(=O)(=O)O | 97.7% (active) |

| SMILES | growth inhibition |
| --- | --- |
| CCCCCCCCCCCCCCCCCC[N+](C)(C)Cc1ccc(C[N+](C)(C)CCCCCCCCCCCCCCCCCC)cc1 | 44.9% (inactive) |
| NNc1ccc2ccccc2n1 | 86.9% (active) |
| Cc1cc(NC(=S)SCc2ccc(F)cc2)c([N+](=O)[O-])cc1C | 98.8% (active) |
| COC(=O)/C(=C\c1cn(C(C)=O)c2ccccc12)P(=O)(OC)OC | 63.9% (inactive) |
| O=C(Nc1ccccc1)c1ccccc1O | 73.8% (active) |
| CC(=O)c1c2c(cc3c1CC1(Cc4ccccc4C1=O)C3)CCC2 (stereo not given) | 46.4% (inactive) |
| CC(=O)c1c(-c2ccco2)c(C#N)c(=S)n(C2OC(CO)C(O)C(O)C2O)c1-c1ccccc1 (stereo not given) | 35.2% (inactive) |
| CC1(C)OC2C(CO)OC(n3ncc(=S)[nH]c3=O)C2O1 (stereo not given) | -1.95% (inactive) |
| C=C(C)C1CC/C(C)=C/CCC2(C)OC2CC/C(CO)=C\C1O (stereo not given) | 91.7% (active) |
| CC(C)CCSc1ncnc2nc[nH]c12 | 29.8% (inactive) |
| COC(=O)C1(Cc2ccc3c(c2)CCC3)Cc2ccc3c(c2C1O)CCC3 (stereo not given) | 85% (active) |
| Nc1ccc(C(=O)NN2C(=O)C(Cl)C2c2cc(Br)cc(Br)c2O)cc1 (stereo not given) | 89% (active) |
| COc1ccc(SC2=C(N(C)C(C)=O)C(=O)c3ccccc3C2=O)cc1 | 99.7% (active) |
| O=[N+]([O-])c1ccc(N/N=C/CCCCCCCCCCBr)c([N+](=O)[O-])c1 | 9.15% (inactive) |
| O=C(c1ccccc1)c1cccc2ccccc12 | -14.3% (inactive) |
| O=S1(=O)CCc2ccccc2C(Br)C1Br (stereo not given) | 98.3% (active) |
| CC(/C=N/NS(=O)(=O)c1ccc(C)cc1)=C(c1ccccc1)c1ccccc1 | 72.8% (active) |
| Cc1cc(CC(O)(C(F)(F)F)C(F)(F)F)cc(CC(O)(C(F)(F)F)C(F)(F)F)n1 | 98% (active) |
| O=S(=O)(c1cc(Cl)c(Cl)cc1Cl)N(CCCCCN(S(=O)(=O)c1cc(Cl)c(Cl)cc1Cl)S(=O)(=O)c1cc(Cl)c(Cl)cc1Cl)S(=O)(=O)c1cc(Cl)c(Cl)cc1Cl | 96% (active) |
| O=c1cc(-c2ccccc2)oc2ccc(-c3ccc4oc(-c5ccccc5)cc(=O)c4c3)cc12 | 28.4% (inactive) |

Reference: PubChem BioAssay (NCI)
